Laboratory results as given in the supplement of paper PMC7411054.

Key:
Settings in all cases: treatment time: 24 h
[1] = system: A549-ACTB-RAB5A; assay: lowest phenotypically active concentration; higher = less potent
Procedure, shortened: (§1)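 Live-cell features were measured per well and normalised to solvent control wells after fifteen gene-edited A549, HepG2 and WPMY1 reporter lines had been treated for 24 h at 0.3, 1, 3 or 9 µM in four wells each. A condition was deviating when ≥3 of 4 wells sat beyond the 95th percentile of control Euclidean distances. It was reproducible when the median replicate Pearson correlation exceeded the 95th percentile of non-replicates. Phenotypic activity demanded both.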

[2] = system: A549-GM130-SQSTM1; assay: as above
Procedure, shortened: as §1

[3] = system: A549-TP53BP1-CLTA; assay: as above
Procedure, shortened: as §1

[4] = system: HepG2-GM130-SQSTM1; assay: as above
Procedure, shortened: as §1

[5] = system: HepG2-TUBA1B-RELA; assay: as above
Procedure, shortened: as §1

[6] = system: A549-ACTB-RAB5A; assay: phenotypically active (imaging signature differs from DMSO and reproducible) at any of 0.3-9 uM (binary (1 = active, 0 = inactive)); higher = active
Procedure, shortened: as §1

[7] = system: A549-CANX-COX4; assay: as above
Procedure, shortened: as §1

[8] = system: A549-GM130-SQSTM1; assay: as above
Procedure, shortened: as §1

[9] = system: A549-TP53BP1-CLTA; assay: as above
Procedure, shortened: as §1

[10] = system: A549-TUBA1B-RELA; assay: as above
Procedure, shortened: as §1

[11] = system: HepG2-ACTB-RAB5A; assay: as above
Procedure, shortened: as §1

[12] = system: HepG2-CANX-COX4; assay: as above
Procedure, shortened: as §1

[13] = system: HepG2-GM130-SQSTM1; assay: as above
Procedure, shortened: as §1

[14] = system: HepG2-TP53BP1-CLTA; assay: as above
Procedure, shortened: as §1

[15] = system: HepG2-TUBA1B-RELA; assay: as above
Procedure, shortened: as §1

[16] = system: WPMY1-ACTB-RAB5A; assay: as above
Procedure, shortened: as §1

[17] = system: WPMY1-CANX-COX4; assay: as above
Procedure, shortened: as §1

[18] = system: WPMY1-GM130-SQSTM1; assay: as above
Procedure, shortened: as §1

[19] = system: WPMY1-TP53BP1-CLTA; assay: as above
Procedure, shortened: as §1

[20] = system: WPMY1-TUBA1B-RELA; assay: as above
Procedure, shortened: as §1

| SMILES | lowest phenotypically active concentration [1] | lowest phenotypically active concentration [2] | lowest phenotypically active concentration [3] | lowest phenotypically active concentration [4] | lowest phenotypically active concentration [5] | phenotypically active [6] | phenotypically active [7] | phenotypically active [8] | phenotypically active [9] | phenotypically active [10] | phenotypically active [11] | phenotypically active [12] | phenotypically active [13] | phenotypically active [14] | phenotypically active [15] | phenotypically active [16] | phenotypically active [17] | phenotypically active [18] | phenotypically active [19] | phenotypically active [20] |
| --- | --- | --- | --- | --- | --- | --- | --- | --- | --- | --- | --- | --- | --- | --- | --- | --- | --- | --- | --- | --- |
| N#CC(C#N)=NNc1cccc(Cl)c1 | 9 µM | 9 µM | 9 µM | 9 µM | 9 µM | 1 (active) | 1 (active) | 1 (active) | 1 (active) | 1 (active) | 1 (active) | 1 (active) | 1 (active) | 1 (active) | 1 (active) | 1 (active) | 1 (active) | 1 (active) | 1 (active) | 1 (active) |
| CCN(C)C(=O)Oc1cccc([C@H](C)N(C)C)c1 [rivastigmine] |  |  |  |  |  | 0 (inactive) | 0 (inactive) | 0 (inactive) | 0 (inactive) | 0 (inactive) | 0 (inactive) | 0 (inactive) | 0 (inactive) | 0 (inactive) | 0 (inactive) | 0 (inactive) | 0 (inactive) | 0 (inactive) | 0 (inactive) | 0 (inactive) |
| N#CC(O[C@@H]1O[C@H](CO[C@@H]2O[C@H](CO)[C@@H](O)[C@H](O)[C@H]2O)[C@@H](O)[C@H](O)[C@H]1O)c1ccccc1 (stereo not given in full) [Amygdalin] |  |  |  |  |  | 0 (inactive) | 0 (inactive) | 0 (inactive) | 0 (inactive) | 0 (inactive) | 0 (inactive) | 0 (inactive) | 0 (inactive) | 0 (inactive) | 0 (inactive) | 0 (inactive) | 0 (inactive) | 0 (inactive) | 0 (inactive) | 0 (inactive) |
| NC(=O)CS(=O)C(c1ccccc1)c1ccccc1 (stereo not given) [modafinil] |  |  |  |  |  | 0 (inactive) | 0 (inactive) | 0 (inactive) | 0 (inactive) | 0 (inactive) | 0 (inactive) | 0 (inactive) | 0 (inactive) | 0 (inactive) | 0 (inactive) | 0 (inactive) | 0 (inactive) | 0 (inactive) | 0 (inactive) | 0 (inactive) |
| COc1ccc(CCN2CCC(Nc3nc4ccccc4n3Cc3ccc(F)cc3)CC2)cc1 [astemizole] | 1 µM | ≤ 0.3 µM | 3 µM | 3 µM | 1 µM | 1 (active) | 1 (active) | 1 (active) | 1 (active) | 1 (active) | 1 (active) | 1 (active) | 1 (active) | 1 (active) | 1 (active) | 1 (active) | 1 (active) | 1 (active) | 1 (active) | 1 (active) |
| Cc1cc2c(C(C)C)c(O)c(O)c(C=O)c2c(O)c1-c1c(C)cc2c(C(C)C)c(O)c(O)c(C=O)c2c1O [gossypol] | 3 µM | 3 µM | 9 µM | 9 µM | 9 µM | 1 (active) | 1 (active) | 1 (active) | 1 (active) | 1 (active) | 1 (active) | 1 (active) | 1 (active) | 1 (active) | 1 (active) | 1 (active) | 1 (active) | 1 (active) | 1 (active) | 1 (active) |
| COc1ccc2c(c1OC)C(=O)O[C@@H]2[C@H]1c2cc3c(cc2CCN1C)OCO3 [Hydrastine] |  |  |  |  |  | 0 (inactive) | 0 (inactive) | 0 (inactive) | 0 (inactive) | 0 (inactive) | 0 (inactive) | 0 (inactive) | 0 (inactive) | 0 (inactive) | 0 (inactive) | 0 (inactive) | 0 (inactive) | 0 (inactive) | 0 (inactive) | 0 (inactive) |
| C=C1[C@@H](O)C2C=CC[C@H](C)C(=O)[C@](C)(O)C=C[C@@H](OC(C)=O)[C@]23C(=O)N[C@H](Cc2ccccc2)[C@@H]3[C@@H]1C (stereo not given in full) [Cytochalasin D] | ≤ 0.3 µM | ≤ 0.3 µM | ≤ 0.3 µM | ≤ 0.3 µM | ≤ 0.3 µM | 1 (active) | 1 (active) | 1 (active) | 1 (active) | 1 (active) | 1 (active) | 1 (active) | 1 (active) | 1 (active) | 1 (active) | 1 (active) | 1 (active) | 1 (active) | 1 (active) | 1 (active) |
| Cc1sc2c(c1C)C(c1ccc(Cl)cc1)=N[C@@H](CC(=O)OC(C)(C)C)c1nnc(C)n1-2 | ≤ 0.3 µM | ≤ 0.3 µM | ≤ 0.3 µM | ≤ 0.3 µM | ≤ 0.3 µM | 1 (active) | 1 (active) | 1 (active) | 1 (active) | 1 (active) | 1 (active) | 1 (active) | 1 (active) | 1 (active) | 1 (active) | 1 (active) | 1 (active) | 1 (active) | 1 (active) | 1 (active) |
| N#CC(C#N)=NNc1ccc(OC(F)(F)F)cc1 | 9 µM | 3 µM | 9 µM | 9 µM | 9 µM | 1 (active) | 1 (active) | 1 (active) | 1 (active) | 1 (active) | 1 (active) | 1 (active) | 1 (active) | 1 (active) | 1 (active) | 1 (active) | 1 (active) | 1 (active) | 1 (active) | 1 (active) |
